Source: PubChem
Shown are actives, neighbours in structure and some others; about 27% of the full set was active somewhere.
sEH act: soluble epoxide hydrolase activators, primary screen, biochemical, human sEH. activation, % at 2 µM. purified human sEH enzymatic activity, activator screen. Bifunctional epoxide hydrolase 2 (Homo sapiens), P34913. hit rate 0.04% among 91,000; in the data active = activation above about 37%
Target sequence (P34913 whole entry, looked up): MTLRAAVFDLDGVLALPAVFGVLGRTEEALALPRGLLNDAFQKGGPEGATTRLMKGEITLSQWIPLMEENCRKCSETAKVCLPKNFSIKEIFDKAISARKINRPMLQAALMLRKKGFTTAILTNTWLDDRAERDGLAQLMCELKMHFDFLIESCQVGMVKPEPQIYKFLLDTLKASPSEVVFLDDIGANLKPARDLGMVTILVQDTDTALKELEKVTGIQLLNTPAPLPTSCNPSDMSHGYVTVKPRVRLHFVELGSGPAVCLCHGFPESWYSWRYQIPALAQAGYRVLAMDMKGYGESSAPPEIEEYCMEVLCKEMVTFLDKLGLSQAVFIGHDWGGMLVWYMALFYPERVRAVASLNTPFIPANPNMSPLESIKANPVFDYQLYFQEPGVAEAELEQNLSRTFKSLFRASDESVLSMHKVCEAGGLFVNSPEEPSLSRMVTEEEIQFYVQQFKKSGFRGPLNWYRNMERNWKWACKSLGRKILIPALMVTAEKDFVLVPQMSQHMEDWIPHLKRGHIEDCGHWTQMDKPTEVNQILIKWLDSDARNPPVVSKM
CYP2C9 inhib: blockers of cytochrome P450 2C9 activity – biochemical, luminescence, ADME assay, primary screen; P11712; CYP2C9 Supersomes, luciferin-H conversion; inhibition, % at 5 µM; hit rate 20% among 96,000; AID 777, 2007;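 active = blocking of liver enzyme CYP2C9 beyond about 50% at 5 µM, limit read from the data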
CYP2C9 act: human CYP2C9 activators, primary screen, biochemical, luminescence; hit rate 1.4% among 96,000; Cytochrome P450 2C9 (Homo sapiens), P11712; recombinant CYP2C9, luciferin-H conversion; hits give high values; factor 1 = untreated enzyme, 0 = blocked; activation factor at 5 µM;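 active = activation factor of 2 or more for CYP2C9 at a 5 µM dose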;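 also: 0 = sulfaphenazole-blocked wells and 1 = vehicle-only wells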
CYP2C19 activ: human CYP2C19 activators, primary screen, biochemical, luminescence. Cytochrome P450 2C19 (Homo sapiens), P33261. recombinant CYP2C19, luciferin-H EGE luminescence; hits give high values; 0 = fully inhibited enzyme, 1 = untreated enzyme. 96,000 tested, under 10 active. activation factor at 5 µM;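 active = activation factor of at least 2 at 5 µM in the primary screen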;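 also: 0 = wells with 2.5 mM tranylcypromine and 1 = vehicle-only wells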
CYP2C19 inhib: blockers of cytochrome P450 2C19 activity – biochemical, luminescence, ADME assay, primary screen | hit rate 21% among 96,000 | inhibition, % at 5 µM | AID 778, 2007 | P33261 | CYP2C19 Supersomes, luciferin-H EGE luminescence, 30 min;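 active = CYP2C19 inhibition above a set limit at 5 µM in the primary screen, cut at about 50% in these data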;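 also: plate controls were negative control wells for no effect and 2.5 mM tranylcypromine positive control for full effect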
sEH inhibitor: soluble epoxide hydrolase inhibitors, primary screen, biochemical, human sEH; inhibition, % at 2 µM; hit rate 0.34% among 91,000; Bifunctional epoxide hydrolase 2 (Homo sapiens), P34913; recombinant human sEH enzymatic activity assay; in the data active = inhibition above about 80%
The depositor's hits bear a star.

`COC(=O)c1cccc(S(=O)(=O)N(Cc2ccco2)Cc2cc3cc(OC)ccc3[nH]c2=O)c1` gave sEH act -8, CYP2C9 inhib 23, CYP2C9 act 0.8, CYP2C19 activ 0.8, CYP2C19 inhib 24 and sEH inhibitor 6.
`CCOC(=O)c1sc(N)c(C#N)c1CSc1nnc(C2CC2)n1N` gave sEH act 12, CYP2C9 inhib 74*, CYP2C9 act 0.3, CYP2C19 activ 0.1, CYP2C19 inhib 88* and sEH inhibitor -13.
`CCOC(=O)CC1(C)NC(=O)c2c(C)sc(C(=O)OCC)c2N1` (centres undefined) gave sEH act -7, CYP2C9 inhib 23, CYP2C9 act 0.8, CYP2C19 activ 0.6, CYP2C19 inhib 36 and sEH inhibitor 8.
For c1cnn(-c2nc(N3CCOCC3)nc(N3CCOCC3)n2)c1 the results were sEH act 5, CYP2C9 inhib 53*, CYP2C9 act 0.5, CYP2C19 activ 1.1, CYP2C19 inhib -12 and sEH inhibitor -6.
CC(C)(C)NC(=O)NC(=O)COC(=O)c1cc(=O)[nH]c2ccccc12 was read as sEH act -7, CYP2C9 inhib 35, CYP2C9 act 0.6, CYP2C19 activ 0.8, CYP2C19 inhib 15 and sEH inhibitor 9.
`CSCC[C@H](NC(=O)OC(C)(C)C)c1nnc(SCc2ccc(F)cc2)o1` gave sEH act 1, CYP2C9 inhib 78*, CYP2C9 act 0.2, CYP2C19 activ 0.1, CYP2C19 inhib 88* and sEH inhibitor 0.
`CC(=O)Nc1cccc(NC(=O)C2CCCN2C(=O)Nc2ccc(Cl)cc2)c1` (centres undefined) gave sEH act -54, CYP2C9 inhib 42, CYP2C9 act 0.6, CYP2C19 activ 0.8, CYP2C19 inhib 18 and sEH inhibitor 54.
`CC(C)CCn1cnc2c(NCc3ccccc3)ncnc21` gave sEH act 10, CYP2C9 inhib 17, CYP2C9 act 0.8, CYP2C19 activ 0.9, CYP2C19 inhib 6 and sEH inhibitor -10.
`CCN(CC)CCNC(=O)Cn1c(-c2ccccn2)nc2ccccc21` gave sEH act 0, CYP2C9 inhib -6, CYP2C9 act 1.1, CYP2C19 activ 1.1, CYP2C19 inhib -12 and sEH inhibitor 5.
For CCn1c(=O)c2cc(S(=O)(=O)NC3CCCCC3)ccc2n(CC)c1=O the results were sEH act 5, CYP2C9 inhib 53*, CYP2C9 act 0.5, CYP2C19 activ 0.5, CYP2C19 inhib 49 and sEH inhibitor -8.
For N#CC1=C(N)SC(N)=C(C#N)C1c1ccc(C(F)(F)F)cc1 the results were sEH act 3, CYP2C9 inhib 38, CYP2C9 act 0.6, CYP2C19 activ 0.6, CYP2C19 inhib 44 and sEH inhibitor -4.
CCOC(=O)C1=CN(C)C=C(C(=O)OCC)C1c1ccsc1 was read as CYP2C9 inhib 40, CYP2C9 act 0.6, CYP2C19 activ 0.6 and CYP2C19 inhib 44.
`Cn1nc(-c2ccc(OCC(=O)NCC3CCCO3)cc2)c2ccccc2c1=O` (centres undefined) gave sEH act 5, CYP2C9 inhib 54*, CYP2C9 act 0.5, CYP2C19 activ 0.5, CYP2C19 inhib 46 and sEH inhibitor -6.
COC(=O)c1ccc(C)c(NC(=O)CN2C(=O)c3ccccc3S2(=O)=O)c1 was read as sEH act 7, CYP2C9 inhib 83*, CYP2C9 act 0.2, CYP2C19 activ 0.7, CYP2C19 inhib 30 and sEH inhibitor -3.
`Cc1nc(C(=O)Nc2ccccc2Cl)cc2c1[nH]c1ccccc12` gave sEH act 13, CYP2C9 inhib 21, CYP2C9 act 0.8, CYP2C19 activ 1, CYP2C19 inhib -3 and sEH inhibitor -10.
Screening Cc1ccc(CNC(=O)C2(NC(=O)Nc3ccc(C)cc3)CCCCC2)cc1 returned sEH act -3, CYP2C9 inhib 54*, CYP2C9 act 0.5, CYP2C19 activ 0.5, CYP2C19 inhib 46 and sEH inhibitor 4.
Screening COC(=O)CSc1nc(N)c(C#N)c(C(C)C)c1C#N returned sEH act -4, CYP2C9 inhib 48, CYP2C9 act 0.5, CYP2C19 activ 0.4, CYP2C19 inhib 59* and sEH inhibitor 4.
Screening Cc1ccc(-c2cn3c(=O)cc(C)[nH]c3n2)cc1 returned sEH act 0, CYP2C9 inhib 15, CYP2C9 act 0.8, CYP2C19 activ 0.8, CYP2C19 inhib 20 and sEH inhibitor 1.
